In the library only some 12% were active in any assay of this set; here they are far more common.
HP1b chromo inh = blocks HP1-beta chromodomain binding to methylated histone tails | AlphaScreen HP1-beta / biotin-H3K9me3 peptide binding | Potency, µM (titrated, usually from 114 µM), actives largely listed as inhibitors | actives 0.56% (n = 390,000); note: nearly all actives have a fitted effect of over 70% in size
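AlphaScreen: HP1-beta (50 nM) preformed 30 min with biotin-H3(1-18)K9me3 peptide (50 nM) in PBS pH 7.4, 0.01% Tween-20. Compound added for 30 min at RT, then streptavidin donor/nickel chelate acceptor beads (10 ug/mL) for 30 min.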
G9a inh = blocks human histone lysine methyltransferase G9a; Q96KQ7; G9a H3K9 monomethylation, AlphaScreen, 2 h; Potency, µM (top dose mostly 102 µM), usual class: inhibitors; actives 8.8% (n = 350,000); AID 504332; note: nearly all actives have a fitted effect of over 75% in size
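AlphaScreen detection with an anti-monomethyl H3K9 antibody quantified product after a 2 h room-temperature reaction containing 500 nM biotinylated H3K9 peptide, 20 µM SAM and 20 nM enzyme, which had been preincubated 15 min with compound.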
BAZ2B inh = inhibitors of human BAZ2B bromodomain; Q9UIF8; AID 504333; Potency, µM (top dose mostly 114 µM), hits mostly inhibitors; AlphaScreen BAZ2B-H3K14Ac peptide displacement; actives 4.4% (n = 360,000); note: nearly all actives have a fitted effect of over 60% in size
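Compounds, titrated to a top concentration of 110 uM, were incubated 30 min at room temperature with preformed BAZ2B/acetyl-K14 H3 peptide complex (50 nM each). Proximity signal was measured by AlphaScreen after 20 min with beads.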
Sfp inh = Sfp phosphopantetheinyl transferase inhibition; Q9F4F7; Biochemical Sfp PPTase activity, qHTS; Potency, µM, hits mostly inhibitors; actives 3.5% (n = 310,000); AID 1490;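 note: the enzyme is Sfp with the accession as filed and its product quenches rhodamine fluorescence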
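Compounds were incubated with enzyme (final 15 nM) for 15 min at room temperature before substrate addition started the reaction. Fluorescence at 525 nm excitation, 598 nm emission was recorded immediately and after 30 minutes.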
L3MBTL1 inh = blocks human L3MBTL1; Q9Y468; AlphaScreen L3MBTL1–H3K9me1 peptide binding; Potency, µM (highest dose often 57.1 µM), usual class: inhibitors; actives 0.66% (n = 230,000); AID 485360; note: nearly all actives have a fitted effect of over 60% in size
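Displacement of a biotinylated histone H3(1-15) peptide monomethylated at Lys9 (75 nM) from L3MBTL1 (50 nM) was measured by AlphaScreen after a 30 min room-temperature compound incubation; cefsulodin titration served as intraplate control.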
JMJD2A Tudor inh = blocks the human JMJD2A Tudor domain | O75164 | AlphaScreen JMJD2A-Tudor / H3K4me3 peptide binding | Potency, µM (doses to about 114 µM), most hits filed as inhibitors | actives 4.4% (n = 390,000); note: nearly all actives have a fitted effect of over 50% in size
Hits are given with their value; - = inactive; ? = inconclusive; . = not tested or not shown; ! = a repeat was not active; [ ] = another dose, or the depositor's remark. Calls come from the whole dose curve; as a rule, active = well fitted curve in the direction sought with a large enough effect; inconclusive = small, poorly fitted or top-dose-only effect, or another doubt; inactive = no such curve, though single readings can be large; an effect the other way counts as inactive or inconclusive.

SMILES	HP1b chromo inh	G9a inh	BAZ2B inh	Sfp inh	L3MBTL1 inh	JMJD2A Tudor inh
COc1cc(/C=N/Nc2ccccc2C(F)(F)F)ccc1O	?	.	-	-	-	56µM
CN(C)c1ccc(-c2cc[nH]c(=O)c2N)cc1	.	.	.	.	.	20µM
Oc1ccc(Cl)cc1N=Cc1sc2ccccc2c1Cl	-	?	-	-	.	?
O=C(Nc1ccc2oc(-c3ccccc3Cl)nc2c1)c1ncn[nH]1	-	?	50µM	-	-	28µM
Cc1nc2nc(SCC(N)=O)[nH]c2cc1Br	-	?	-	-	.	-
CCOc1ccc(NC(=O)Cn2c(CCC(=O)O)ccc2-c2ccc(Cl)cc2)cc1	-	-	?	.	.	-
Cc1ccnc(NC(=S)NC(=O)/C=C/c2ccccc2)c1	-	.	-	-	-	-
c1ccc(-c2cnc(-c3ccccc3)nc2)cc1	-	?	-	-	.	-
Cc1cc(Cl)ccc1OCC(=O)Nc1c(C(=O)c2ccccc2)oc2ccccc12	-	-	-	.	.	-
CCOC(=O)N/N=C/c1ccccc1F	-	-	-	-	-	-
Nc1c(N2CCCC2)cc(Cl)c2nonc12	-	4.47µM	-	-	28.2µM	?
O=C(COC(=O)c1ccccn1)Nc1nc(-c2ccccc2)cs1	-	-	50µM	-	.	79µM
O=C(Nc1cccc2cccnc12)OC(Cl)(Cl)Cl	-	.	.	.	.	-
COc1ccc(Nc2nc(Cl)nc(NCc3ccco3)n2)c(OC)c1	-	-	-	-	-	-
CCN1c2ccccc2-c2nc(SCC(=O)NCc3ccc(C)cc3)ncc2S1(=O)=O	-	-	-	.	.	-
Cc1ccc(C)c(-c2[nH]ncc2CN2CCCC(CO)(Cc3ccccc3C)C2)c1 (stereo unspecified)	-	.	-	-	-	?
COc1ccc(CC(=O)Oc2ccc(C)cc2C)cc1	-	-	-	-	-	-
CC(C)OCc1cc(CN2CCN(c3ccccc3)CC2)c(O)c2ncccc12	-	-	8.91µM	.	.	25.1µM
Cc1ccccc1/C=N/n1c(C2CCCCC2)n[nH]c1=S	-	13µM	-	-	.	-
Cc1cccc(C(=O)NNS(=O)(=O)c2ccc(F)cc2)c1	-	.	-	-	-	-
O=C(CSCc1ccccc1Cl)Nc1ccc2c(c1)OCCO2	-	-[0.501 µM]	?	-	-	-
OCC(O)C(O)C(O)C(O)C1NCCS1 (stereo unspecified)	?	50µM	-	-	.	-
Cc1ccc(S(=O)(=O)N2CCCCC2C(=O)Nc2nncs2)cc1 (stereo unspecified)	-	39.8µM	-	-	-	-
Cc1ccc(OCC(=O)N/N=C/c2cccn2C)cc1	-	-	?	-	-	-
CC(C)CN1CC[C@@]2(CCCN(C(=O)c3csnn3)C2)C1	.	?	.	-	.	.
SMILES	HP1b chromo inh	G9a inh	BAZ2B inh	Sfp inh	L3MBTL1 inh	JMJD2A Tudor inh
Cc1onc(-c2c(F)cccc2Cl)c1C(=O)N1CCCC1	-	-	-	.	-	-
CC1(NC(=O)c2cc(-c3cccs3)nn2-c2ccccc2)CCS(=O)(=O)C1 (stereo unspecified)	-	-	-	.	-	-
O=c1c2ccccc2cnn1Cc1ccc(Cl)c(Cl)c1	-	-	-	-	.	-
COc1ccc(N=C2S/C(=C\c3ccc(OC(C)C(=O)O)c(OC)c3)C(=O)N2CCc2c[nH]c3ccccc23)cc1 (stereo unspecified)	?	35.5µM	22.4µM	?	-	39.8µM
O=C(Nc1cccc(C(=O)Nc2ccc(S(=O)(=O)O)c3cc(S(=O)(=O)O)cc(S(=O)(=O)O)c23)c1)Nc1cccc(C(=O)Nc2ccc(S(=O)(=O)O)c3cc(S(=O)(=O)O)cc(S(=O)(=O)O)c23)c1	.	0.6µM	.	45µM!	.	.
COc1cccc(CNCc2ccco2)c1O	?	.	-	?	-	18µM
CC(=C/c1ccccc1)/C=N/n1c(C)n[nH]c1=S	-	.	-	-	-	32µM
O=C(Nc1ccc(N2CCCCC2)cc1)c1ccc2ccccc2n1	?	28µM	?	?	.	20µM
Cc1ccc(C(=O)NCC(=O)Nc2ccc3c(c2)CCC3)cc1C	-	-	-	.	-	-
COc1cc(NS(=O)(=O)c2cccc([N+](=O)[O-])c2)c2ncccc2c1	.	.	.	-	.	56.2µM
CN(C)c1ncnc2ccc(-c3ccc4c(c3)OCO4)cc12	.	-[0.501 µM]	.	-	.	.
COc1cccc(OC)c1-c1cc(C(=O)NC2(C(=O)O)C3CC4CC(C3)CC2C4)nn1-c1ccc(C(=O)N(C)CCCN(C)C)cc1C(C)C (stereo unspecified)	.	.	.	-	.	.
N=c1n(CC(=O)c2ccc(Br)cc2)c2ccccc2n1Cc1ccccc1	-	-[0.501 µM]	-	.	-	-
O=C(NCCCN1CCOCC1)c1c(O)c2ccccc2[nH]c1=O	-	50µM	-	-	-	-
Cc1ccsc1C(=O)NNC(=O)c1ccncc1	-	-	-	.	-	-
Nc1cc2c(cc1C(=O)c1ccc(Cl)cc1)OCCO2	-	45µM	35µM	-	.	50µM
NC(=S)Nc1cc(Cl)ccc1Cl	-	?	-	?	-	-
N#Cc1sc2nc(C3CC3)cc(-c3ccccc3)c2c1N	-	-	-	-	-	-
O=C(/C=C/c1ccccc1[N+](=O)[O-])Nc1ccccc1	-	?	-	?	-	-
CCCNS(=O)(=O)c1ccc2nc(NC(=O)c3ccc(F)cc3)sc2c1	?	1.4µM	-	.	.	50µM
S=c1[nH]nc(CSCCOc2ccccc2)o1	-	.	-	-	-	-
CCCCC(=O)Nc1sc2c(c1-c1nc3ccccc3s1)CCN(C(C)=O)C2	.	-	-	?	-	.
O=[N+]([O-])c1ccc(N2CCN(CCOCCO)CC2)c([N+](=O)[O-])c1	?	.	32µM	-	-	7.9µM
CCN(CC)C(=O)CSc1nnc2[nH]c(=O)cc(C)n12	-	-	-	.	.	-
O=C(CCN1C(=O)c2ccccc2C1=O)N1CCN(Cc2ccc(Cl)cc2Cl)CC1	-	40µM	-	-	-	-
CCc1ccc(NC(=O)CSc2nc(NS(=O)(=O)c3ccccc3)cc(=O)[nH]2)cc1	-	?	50µM	-	?	-
CC(C)(C)OC(=O)NCc1n[nH]c(=S)n1C1CC1	-	?	-	-	-	28.2µM
COc1ccc(C(=O)/C=C/c2ccccc2)c(OC)c1	-	-	-	-	-	-
Nc1cc2c(cc1C(=O)c1ccccc1)OCCO2	-	.	40µM	-	-	?

From PubChem
